High-throughput results from PubChem.
BoNT-F LC inh – blocks Botulinum neurotoxin F light chain protease. Multiplex microsphere protease cleavage assay, flow cytometry. inhibition, % at 10 µM. 0.22% of 360,000 active. AID 588497; in the data active means inhibition above about 35%, passing the limit was not always enough; inconclusive means no clear call, values can overlap the other calls; further: plate controls were buffer without enzyme for full effect and enzyme alone for no effect
BH1578 lux ind – inducers of Vibrio cholerae quorum light production without autoinducers. V. cholerae BH1578 lux reporter, luminescence, 6 h. activation, % at 18.7 µM. 0.16% of 350,000 active; in the data active means activation mostly above about 9.7%, no sharp cut-off; inconclusive means no clear call, values can overlap the other calls; inactive means mostly below about 3.7%
Anthrax LF inh2 – anthrax lethal factor protease inhibition; P15917; multiplex microsphere protease cleavage assay, LF; inhibition, % at 10 µM; 0.12% of 360,000 active; AID 588501; further: plate controls were buffer without enzyme for full effect and enzyme alone for no effect
Target sequence (P15917 whole entry, looked up): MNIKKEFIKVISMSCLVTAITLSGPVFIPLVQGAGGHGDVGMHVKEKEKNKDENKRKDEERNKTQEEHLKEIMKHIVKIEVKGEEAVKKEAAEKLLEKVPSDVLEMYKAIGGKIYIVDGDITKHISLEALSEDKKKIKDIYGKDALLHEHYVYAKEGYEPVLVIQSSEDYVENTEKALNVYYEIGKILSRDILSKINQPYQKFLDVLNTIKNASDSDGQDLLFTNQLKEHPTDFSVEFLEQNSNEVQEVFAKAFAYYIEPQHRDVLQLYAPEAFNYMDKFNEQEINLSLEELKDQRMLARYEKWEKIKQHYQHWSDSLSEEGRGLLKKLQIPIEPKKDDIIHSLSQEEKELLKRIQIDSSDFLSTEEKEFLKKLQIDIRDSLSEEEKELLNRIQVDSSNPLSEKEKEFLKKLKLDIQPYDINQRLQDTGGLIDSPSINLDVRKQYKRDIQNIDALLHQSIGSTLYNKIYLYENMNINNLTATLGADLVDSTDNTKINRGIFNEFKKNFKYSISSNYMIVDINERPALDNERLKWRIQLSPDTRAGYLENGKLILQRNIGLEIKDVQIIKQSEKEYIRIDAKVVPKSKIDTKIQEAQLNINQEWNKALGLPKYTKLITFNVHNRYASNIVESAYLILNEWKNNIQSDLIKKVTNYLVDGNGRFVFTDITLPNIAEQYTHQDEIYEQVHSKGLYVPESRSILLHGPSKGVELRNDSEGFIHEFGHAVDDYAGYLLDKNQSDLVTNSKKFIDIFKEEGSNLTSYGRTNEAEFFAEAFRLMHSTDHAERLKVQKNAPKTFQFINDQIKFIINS
BJeLR viability – kills HRASV12-expressing BJeLR cells; BJeLR (HRASV12) viability, CellTiter-Glo ATP luminescence, 48 h; inhibition, % (no concentration beside the values); 0.17% of 300,000 active; AID 1554; in the data active means inhibition above about 50%; inconclusive means no clear call, values can overlap the other calls
Bead autofluor – compound fluorescence in toxin protease inhibitor counterscreen; compound autofluorescence counterscreen, microsphere flow cytometry; stronger effect = higher value; fluorescence intensity (test concentration not listed); 3.1% of 360,000 active; AID 624483; in the data active means fluorescence intensity above about 16000; inconclusive means no clear call, values can overlap the other calls
BoNT-A LC inh2 – blocks Botulinum neurotoxin A light chain protease | multiplex microsphere protease substrate cleavage, flow cytometry | inhibition, % at 10 µM | 0.17% of 360,000 active; further: plate controls were buffer without enzyme for full effect and enzyme alone for no effect
Starred values were filed as active, the others as inactive; i = inactive; ? = inconclusive; . = no result shown. An excerpt weighted towards active compounds, which were near 3.7% of everything screened. Unless noted, no stated cut-off is given here; in the data, active means inhibition above about 30%; inconclusive means no clear call, values can overlap the other calls; inactive means below that.

SMILES	BoNT-F LC inh	BH1578 lux ind	Anthrax LF inh2	BJeLR viability	Bead autofluor	BoNT-A LC inh2
OC[C@H]1O[C@@H](c2nc3ccc(-c4nc(-c5cccs5)no4)cc3[nH]2)C[C@@H]1O	-4	0	-3	.	3783	-1
COc1ccc(C(=O)NN)cc1COc1ccc(Br)cc1	-4	3	0	-12	19591*	0
O=C(NC(=S)Nc1ccccc1OC(F)F)c1ccc2c(c1)OCO2	.	-2	.	.	.	.
COC(=O)COc1ccc(S(=O)(=O)Nc2ccc3c(c2)OCCO3)cc1Cl	5	3	-4	-3	20964*	5
CC1CN(C2CCN(S(=O)(=O)c3ccc(F)cc3)CC2)CC(C)O1 (stereo not drawn)	-10	0	0	5	18932*	-6
Cc1ccc(N2C(=O)NC(=O)C3(Cc4ccccc4N4CCCC43)C2=O)cc1 (stereo not drawn)	2	2	2	-6	19892*	?
CC(NC(=O)c1cccc(F)c1)C(c1cccs1)N1CCN(C)CC1 (stereo not drawn)	-5	0	1	1	23669*	-5
Cc1cccc(CSc2nnc(NC(=O)c3ccco3)s2)c1	-7	i	-3	0	24019*	-4
CCOC(=O)c1oc2ccccc2c1CSc1nnnn1-c1ccc(OC)cc1	3	1	0	3	21747*	?
Cc1ccc(NS(=O)(=O)c2cccc(C(=O)N3CCCC(C)C3)c2)cc1 (stereo not drawn)	2	i	-2	-2	4245	4
Cc1cccc(NC(=O)c2nc[nH]c2C(=O)N[C@H](C)CO)c1	-3	0	-11	.	2992	0
COc1ccc(CN2C(=O)C(CC(=O)NCCCCc3ccccc3)CC(C(=O)N(C)C)=C2C)cc1 (stereo not drawn)	-4	i	-6	.	3802	0
O=c1[nH]c2cc3c(cc2cc1C(c1nnnn1C1CCCCC1)N1CCSCC1)OCCO3 (stereo not drawn)	0	0	6	.	22680*	3
O=C(NCc1ccccc1)C1Cc2c(-c3ccc(Cl)cc3)ccnc2O1 (stereo not drawn)	0	0	-4	.	3553	0
COC(=O)C1CCN(C(=O)c2ccc(SC)cc2OC)CC1	-3	2	0	14	20634*	?
COc1cc(F)ccc1-c1csc(C(NC(C)=O)c2cccc(F)c2)n1 (stereo not drawn)	-5	-1	0	.	3917	0
CCOc1ccc(C(=O)Nc2c3c(nn2-c2cccc(Cl)c2)CS(=O)C3)cc1 (stereo not drawn)	-1	0	0	-15	22721*	-1
CSc1nc(N(C)CCO)c2sc3nc(-c4ccco4)c4c(c3c2n1)CCC4	-1	i	-2	-8	22092*	?
CSc1nc2ccccc2c(=O)n1-c1cccnc1	-7	i	0	-3	5467	0
Cc1nc(NCc2ccccc2)[nH]c(=O)c1CCC(C)C	0	0	0	0	24000*	-1
Cc1cc(C)cc(CC(=O)N2CCC2(C)C(=O)NS(=O)(=O)Cc2ccccc2)c1 (stereo not drawn)	-6	1	1	.	3897	-1
CN(C)c1nc(N2CCN(c3ccc(F)cc3)CC2)c(C#N)c(=O)o1	?	-1	?	-8	?	?
Cc1ccc(/C=C/C(=O)Nc2cc(=O)n(C)c(=O)n2C)o1	4	0	-1	-12	2479	0
Cc1cc(C)c2c(CN3CCN(CCO)CC3)cc(=O)oc2c1	-1	i	0	-2	23234*	0
Cc1ccccc1OCC(=O)N1N=C(C(F)(F)F)CC1(O)C(C)(C)C (stereo not drawn)	14	-2	4	1	3769	0
SMILES	BoNT-F LC inh	BH1578 lux ind	Anthrax LF inh2	BJeLR viability	Bead autofluor	BoNT-A LC inh2
CCOC(=O)N1CCN(C(=O)CSCC(=O)Nc2nc(-c3ccc4c(c3)OCO4)cs2)CC1	2	i	-6	.	19205*	2
O=C(c1cccc(F)c1)N1CCN(c2cc(N3CCCCC3)c(F)cc2[N+](=O)[O-])CC1	1	-1	1	1	20200*	3
CCOc1ccc(-n2c(SCc3nc(-c4cccs4)no3)nnc2-c2ccncc2)cc1	33	i	-1	-7	4628	5
COc1ccc(OCc2n[nH]c(=S)n2-c2ccc(C)cc2)cc1	1	-3	-2	3	2240	1
CC(=O)Nc1ccc(S(=O)(=O)N2CCN(CC(O)COc3ccc4ccccc4c3)CC2)cc1 (stereo not drawn)	2	-2	-1	-2	23688*	?
OC(Cc1cccc(C=NN2CCOCC2)n1)(C(F)(F)F)C(F)(F)F	-2	0	3	.	2785	0
Cc1ccc(NC(=O)CSc2nnc(-c3cnccn3)n2-c2ccccc2)cc1	-6	-1	1	14	16733*	?
Cc1ccc(NC(=S)N=Nc2c(O)n(C)c3ccc(S(=O)(=O)N4CCOCC4)cc23)cc1	-5	i	5	15	2479	12
COc1cccc(C2=NOC(C(=O)NCc3ccc(F)cc3)C2)c1 (stereo not drawn)	-7	-3	-2	-2	9856	-1
COc1cccc(-c2nnc3sc(-c4ccc(C)cc4)nn23)c1	.	.	.	-4	.	.
COc1ccc2[nH]c(=O)c(CN(C)C(=O)c3ccncc3)cc2c1	-3	i	0	4	20262*	-2
Cc1cc(C(=O)N2CCN(C(c3ccccc3)c3ccccc3)CC2)no1	-5	0	-2	0	23268*	-3
c1ccc2c(c1)oc1c(Nc3ccc4c(c3)OCCO4)ncnc12	2	0	-4	-7	19956*	2
COc1ccc(-c2c(C)n([O-])c(C)c(-c3ccccc3)[n+]2=O)cc1OC	4	2	-3	2	21301*	2
O=C(NC(=S)Nc1ccc(CN2CCOCC2)cc1)c1ccc(-c2cccc(Cl)c2)o1	4	-1	-6	1	5228	0
COc1ccccc1N1CCN(Cc2ccccc2F)CC1	-6	0	7	5	5507	0
Cc1ccc(/C(N)=N/OC(=O)CCC2CCCCC2)cc1	-5	i	-2	1	16562*	-2
Cc1cc(C)cc(Cn2cc(CN3CC(N4CCN(Cc5ccccc5F)CC4)CS3(=O)=O)nn2)c1 (stereo not drawn)	-6	.	1	.	5688	0
COc1cccc(CN2CCN(c3ncccn3)CC2)c1	-3	0	-2	0	22009*	0
Cc1c(N2C(=O)SC(CC(=O)O)C2=O)c(=O)n(-c2ccccc2)n1C (stereo not drawn)	0	36*	-2	.	3379	-1
CC1=CC(c2ccccc2)n2nc(NS(=O)(=O)c3ccc(C)cc3)nc2N1 (stereo not drawn)	6	i	-1	.	9844	0
CCC1(O)C(=O)OCc2c1cc1n(c2=O)Cc2cc3cc(O)ccc3nc2-1 (stereo not drawn)	2	-1	1	.	5528	0
Cc1ccc(-n2nnc3c(=O)n(Cc4ccccc4C)cnc32)cc1	-17	0	-11	0	4392	0
COc1cccc(CN2CCN(Cc3cccc(F)c3)CC2)c1	24	-1	3	-4	3451	-2
